CHX counter = affects cycloheximide protein synthesis inhibition readout, counter-screen; AID 2314; actives 12% (n = 300,000); max response, %; cell reporter, cycloheximide protein synthesis inhibition counterscreen; in the data active = max response mostly above about 13%, no sharp cut-off; inactive = mostly below about 14%; note: read at 38.3 µM for the half of the compounds with a filed dose; 0% is about no effect
HCV inhibitor = HCV inhibition; Potency, µM (titrated, usually from 41.8 µM), inactives show top-dose activity change, negative = inhibition, most hits filed as inhibitors; AID 651820; actives 3.4% (n = 340,000); Huh7.5.1 HCVcc-Cre infection, luciferase reporter, 44 h; note: potency is the fitted concentration of half-maximal effect; % is set by controls: 0 for no effect and ±100 for the full control effect
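HCVcc-Cre virus at an moi near 0.5 was added right after compound to cells cultured 4 h from seeding (1,000 cells/well). Luciferase activity was determined 44 h later, 15 min after substrate addition at RT.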
Pf growth 96h = P. falciparum growth inhibition at 96 hours; P. falciparum luciferase reporter growth, 96 h; Potency, µM (doses to about 28.7 µM), without a hit: at the top dose activity change, negative = inhibition, most hits filed as inhibitors; actives 6.9% (n = 320,000); AID 504834; note: potency is the fitted concentration of half-maximal effect; % is set by controls: 0 for no effect and ±100 for the full control effect
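96 h incubation, 37 C, 5% CO2, of luciferase-reporter P. falciparum-infected RBCs (2% hematocrit, 0.05% parasitemia final) with test compounds; endpoint luminescence.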
AMA1-RON2 inh = inhibitors of Plasmodium falciparum AMA1-RON2 interaction; AlphaScreen AMA1-biotinylated RON2 peptide binding; Potency, µM (doses to about 58.2 µM), for inactives: top-dose activity change, negative = inhibition, most hits filed as inhibitors; actives 0.2% (n = 360,000); AID 720542;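 note: potency is the fitted concentration of half-maximal effect; 0% = vehicle wells and -100% = peptide control; nearly all actives have a fitted effect of over 45% in size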
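AMA1 (3D7) with his tag at 25 nM final met compounds first, then biotinylated RON2 peptide at 25 nM; detection used donor plus acceptor beads, 10 µg/mL apiece, read by AlphaScreen after 30 min at room temperature.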
Shiga inhibitor = blocks Shiga toxin action in Vero cells. Vero cells, Shiga toxin protein synthesis inhibition reporter. actives 9.2% (n = 290,000). inhibition, % at 38.7 µM. AID 2315; in the data active = inhibition mostly above about 28%, no sharp cut-off; inactive = mostly below about 43%; note: 0% is about no effect
Pf growth 48h = P. falciparum growth inhibition at 48 hours (one generation). actives 5.9% (n = 310,000). Potency, µM (doses to about 28.7 µM), without a hit: top-dose activity change, negative = inhibition, hits mostly inhibitors. P. falciparum luciferase growth in erythrocytes, 48 h; note: potency is the fitted concentration of half-maximal effect; % is set by controls: 0 for no effect and ±100 for the full control effect
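Cell-based growth assay: transgenic P. falciparum expressing firefly luciferase, cultured in red cells within RPMI 1640 containing 0.5% w/v Albumax, 24 mM bicarbonate and gentamycin. A drop in luciferase activity indicates inhibition.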
An asterisk follows results filed as active; ? = inconclusive; · = not tested or not shown. This is a sample that favours compounds with a hit; in the whole collection about 21% have one here. Unless noted, calls come from the whole dose curve; as a rule, active = well fitted curve in the direction sought with a large enough effect; inconclusive = small, poorly fitted or top-dose-only effect, or another doubt; inactive = no such curve, though single readings can be large; an effect the other way counts as inactive or inconclusive.

SMILES	CHX counter	HCV inhibitor	Pf growth 96h	AMA1-RON2 inh	Shiga inhibitor	Pf growth 48h
CN(C(=S)NC(=O)c1ccc(Br)o1)c1ccccc1	11.0	2.0%	36.3%	54.3%	29.7*	12.0%
CCC(=O)N1CCN(c2ccc(NC(=O)c3ccc(N4CCOCC4)c([N+](=O)[O-])c3)cc2)CC1	-3.0	-21.8%	9.3%	12.5%	14.7	?
Cc1c(Cl)cccc1NC(=S)Nc1ccc(S(=O)(=O)Nc2ncccn2)cc1	·	14.4%	·	11.4%	·	·
COc1cccc(NC(=O)Nc2nc(SC(C)(C)C)ns2)c1	25.3*	?	-90.5%	-1.9%	·	?
COc1ccc(/C=C/C2=NC(=C\N(C)C)/C(=O)O2)cc1	43.4*	-24.6%	-2.5%	-3.8%	107.0*	45.3%
CCC(N=c1cc(-c2ccc(OC)cc2)oc2ccc(C)cc12)C(=O)O (stereo unspecified)	82.0*	19.4%	226.7%	-10.3%	77.4*	109.7%
CCN(Cc1ccccc1)S(=O)(=O)c1ccc(C(=O)N(CCCN(C)C)c2nc3c(C)c(C)ccc3s2)cc1	·	12.6µM*	?	?	·	?
CC(C)=C(C#N)c1nc2ccccc2s1	16.7	9.1%	·	4.3%	-1.8	14.6%
CCOc1cccc(/C=N/Nc2nc(N3CCCC3)nc(N3CCCC3)n2)c1O	24.3	?	-1.5%	70.2%	47.5	0.828µM*
Cc1c(Cl)cccc1NC(=O)CCN1CCC(C(N)=O)CC1	-3.5	7.8%	-18.3%	-0.5%	·	-17.1%
CC1=C(C#N)C(C)(C)C(C#N)=C(C)N1	·	·	·	-5.8%	·	·
O=C(Nc1nnc(C(F)(F)F)s1)c1ccc(Br)s1	21.3*	?	16.4%	-15.2%	54.3*	39.2%
O=C(O)c1ccc(-c2sc(Nc3ccccc3)n[n+]2-c2ccccc2)cc1	20.0*	?	-23.2%	-7.1%	25.9	43.0%
CC(C)CNc1nnnc2c1sc1nc(N3CCOCC3)c3c(c12)CCCC3	-1.8	4.3%	1.31µM*	-7.7%	16.3	1.65µM*
COCc1cc(C)nc(SCC(=O)Nc2ccc3c(c2)OCO3)c1C#N	7.5	11.2µM*	0.8%	-12.6%	9.5	13.8%
CC(C)NC(=O)C1(C)CSCC(=O)N1Cc1ccco1 (stereo unspecified)	·	·	·	24.0%	·	·
Cc1cc(C)n2nc(C(=O)OCC(=O)N(C)C3CCCCC3)nc2n1	·	18.7%	22.7%	4.2%	·	-0.1%
O=C(CN1C(=O)/C(=C/c2ccc(F)cc2)SC1=S)NC1CCS(=O)(=O)C1 (stereo unspecified)	9.2	7.8%	20.9%	36.2%	-4.4	50.8%
CC1CCCN(CCC(=O)c2ccc(Br)cc2)C1 (stereo unspecified)	9.9	8.1%	0.0%	0.3%	-7.8	-13.0%
CCOC(=O)c1c(S(=O)(=O)Nc2ccc(C)c(F)c2)c(C)n(C)c1C	-0.8	21.8%	9.28µM*	4.7%	0.6	12.4%
N#Cc1ccc(Oc2nc(Nc3ccc(F)cc3)nc(N3CCCC3)n2)cc1	-3.0	-4.5%	4.15µM*	-4.6%	8.0	·
Cc1ccc(S(=O)(=O)N2CC3(O)CN(C(=O)OC(C)C)N(C(=O)OC(C)C)CC3(OC(=O)NCc3ccco3)C2)cc1 (stereo unspecified)	·	·	·	-9.4%	·	·
CCOc1ccc(C(=O)Nc2ccc(S(=O)(=O)N3C[C@@H]4C[C@@H](C3)c3cccc(=O)n3C4)cc2)cc1	·	1µM*	2.94µM*	?	·	?
C[C@H](NC(=O)c1nc[nH]c1C(=O)NCc1ccccc1)c1ccccc1	·	?	-1.0%	94.0%	·	-0.5%
Cc1ccc(S(=O)(=O)NC(=O)Nc2ccc(N(C)C)cc2)cc1	55.5*	?	0.465µM*	-25.8%	54.2*	0.738µM*
O=C(CCCN1C(=O)CCC1=O)Nc1ccc2c(c1)OCCO2	21.9*	3.3%	-0.1%	1.1%	91.7*	37.8%
COc1ccc(NCc2nc3ccccc3n2C)cc1	34.6*	3.3%	?	14.8%	66.2*	170.3%
O=C(NC1=NCCS1)c1ccc(Cl)c(S(=O)(=O)N2CCc3ccccc32)c1	-2.3	?	?	91.9%	10.9	?
